The list is not random: actives were taken first. Their share in the collection is about 10%.
ALDH1A1 inh: blocks purified human ALDH1A1 activity; P00352; Purified ALDH1A1, NADH fluorescence, propionaldehyde substrate; Potency, µM (titrated, usually from 75.3 µM), for the others: at the highest dose activity, negative = inhibition, most hits filed as inhibitors; 220,000 compounds, 7.3% hits; AID 1030;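 also: potency is read from the fitted curve at half-maximal effect; plate controls were no enzyme wells and a reference inhibitor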
LMNA splice mod: modulators of lamin A splicing; HeLa LMNA splicing GFP/RFP minigene ratio, 48 h; Potency, µM (doses to about 46.1 µM), for inactives: top-dose ratio change, negative = inhibition, most hits filed as inhibitors; 200,000 compounds, 0.01% hits; AID 1487; active = well fitted inhibition curve with a large enough effect in the signal ratio, with a control signal flat, not every such curve was filed as active; inconclusive = small, poorly fitted or top-dose-only effect, or effect the other way, or a change in a side signal; the % refers to the signal ratio; also: potency is read from the fitted curve at half-maximal effect
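Read-out is the ratio of GFP to DsRed2 object intensity, acquired by 488 nm laser-scanning cytometry on HeLa lamin A-EGFP minigene reporter cells. Compound incubation 48 hrs at 37 °C in Opti-MEM with 2% FBS; DMSO 0.5% final.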
PNC inhibitor: blocks assembly of the perinucleolar compartment; PC3M PTB-GFP, PNC prevalence imaging, 16 h; hits give low values; activity change (PNC), negative = inhibition, % at 10 µM; 140,000 compounds, 3.1% hits; AID 2417;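 active = readout at or below -70, meaning at least 70% loss of cells showing the perinucleolar compartment, a nuclear body marking cancer cells; inconclusive = readout between -30 and a set limit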;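 also: plate controls were DMSO wells for no effect and camptothecin positive control wells for full effect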
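Read-out is percentage of cells bearing a perinucleolar compartment, from automated 20x imaging of fixed, Hoechst-stained PC3M PTB-GFP cells. Cells were seeded 4 h, then exposed 16 h to compound (23 nl of library stock) in duplicate plates.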
ALOX12 inhib: blocks human 12-lipoxygenase activity. P18054. purified 12-hLO, xylenol orange hydroperoxide absorbance. Potency, µM (doses to about 57.1 µM), without a hit: at the top dose activity change, negative = inhibition, usual class: inhibitors. 150,000 compounds, 0.12% hits. AID 1452; active = well fitted inhibition curve with a large enough effect; inconclusive = small, poorly fitted or top-dose-only effect; also: potency is read from the fitted curve at half-maximal effect; nearly all actives have a fitted effect of over 55% in size
Target sequence (P18054 whole entry, looked up): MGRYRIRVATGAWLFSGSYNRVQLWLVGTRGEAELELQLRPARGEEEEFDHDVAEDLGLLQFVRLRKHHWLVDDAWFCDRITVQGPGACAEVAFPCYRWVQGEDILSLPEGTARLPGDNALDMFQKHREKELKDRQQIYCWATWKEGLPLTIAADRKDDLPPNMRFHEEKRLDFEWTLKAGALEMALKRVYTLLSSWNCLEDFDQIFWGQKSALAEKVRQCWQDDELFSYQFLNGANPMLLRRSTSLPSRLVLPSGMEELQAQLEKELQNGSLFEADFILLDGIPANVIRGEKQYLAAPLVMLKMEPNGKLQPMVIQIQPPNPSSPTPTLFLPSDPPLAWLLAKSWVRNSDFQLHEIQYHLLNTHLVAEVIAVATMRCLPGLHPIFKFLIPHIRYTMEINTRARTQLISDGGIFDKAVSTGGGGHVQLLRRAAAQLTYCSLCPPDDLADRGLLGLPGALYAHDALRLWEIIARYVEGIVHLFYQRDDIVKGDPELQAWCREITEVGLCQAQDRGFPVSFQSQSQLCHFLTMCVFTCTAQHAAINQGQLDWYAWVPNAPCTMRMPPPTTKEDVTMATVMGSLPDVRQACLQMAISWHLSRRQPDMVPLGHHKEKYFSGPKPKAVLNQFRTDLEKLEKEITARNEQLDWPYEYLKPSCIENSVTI
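Xylenol orange chromogenic assay: hydroperoxide from 12hLO oxidises Fe(II), giving red-shifted Fe(III)-XO absorbance. Conditions: 150 nM enzyme, 40 uM arachidonic acid, 25 mM Hepes pH 7.0, 0.01% Triton X-100, 30 min, room temperature.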
HPGD inh: blocks human HPGD enzyme activity; 150,000 compounds, 4.3% hits; purified HPGD, NADH fluorescence kinetic, PGE2 substrate; AID 894; Potency, µM, without a hit: at the top dose activity change, negative = inhibition, hits mostly inhibitors; also: potency is read from the fitted curve at half-maximal effect
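20 nM HPGD preincubated 15 min at room temperature with compound in 50 mM Tris-HCl pH 8, 0.01% Tween 20. Started with 1 mM NAD+ and 30 uM prostaglandin E2; NADH fluorescence (360/450 nm) read 5 times over 30-s intervals, last minus first.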
Numbers without * were called inactive; ? = inconclusive; · = no result given; [ ] = dose if it differs, or a comment. Unless noted, calls follow the shape of the dose curve; as a rule, active = well fitted inhibition curve with a large enough effect (not every such curve was filed as active); inconclusive = small, poorly fitted or top-dose-only effect, or another doubt; inactive = no such curve, though single readings can be large or run the other way. Unless noted, % is scaled to controls: 0 for no effect and ±100 for the full control effect.

SMILES	ALDH1A1 inh	LMNA splice mod	PNC inhibitor	ALOX12 inhib	HPGD inh
NCCCCCc1cnc[nH]1	3%	·	·	5%[0.00818 µM]	-4%
CCCc1nn2c(=O)cc(COC(=O)c3cccc(NC(=O)CCc4ccccc4)c3)nc2s1	·	-8%[46 µM]	·	·	·
CC(=O)N(C)C1=C(O)c2ccccc2C(=O)C1=O	?	7%	60	-4%	-16%
COc1ccc(-c2noc(CCC(=O)Nc3cc(OC)ccc3OC)n2)cc1	7.1µM*	?	17	7%	-14%
O=C(c1ccccc1)c1coc2ccc(O)c(CN3CCOCC3)c12	?	-2%	-29	4%	-4%
CNC(=O)NC(=O)COC(=O)c1ccc(-n2c(C)ccc2C)cc1	-6%	0%	-115*	-2%	·
CCCCN(C)C1=CC2=CC(=C(C#N)C#N)CCC2CC1 (stereo unspecified)	?	?	-83*	-4%	-19%
CN(C)Cc1ccccc1-c1ccc2ncnc(NC3CC3)c2c1	-4%	22%	·	4%	-28%
NC(=O)C1(N2CCCCC2)CCN(C(=O)CCCn2c(=O)[nH]c3ccsc3c2=O)CC1	2%	-5%	0	2%	-7%
CCC(CC)NC(=O)CON=C1c2ccccc2-c2ccccc21	4%	7%	-81*	0%	7.9µM*
Cc1ccccc1-n1c(SCC(=O)c2cc(C)n(C)c2C)nnc1-c1cccnc1	?	11%	-5	1%	25µM*
C/C(N)=C(/C#N)C(=O)CSc1nc2scc(-c3ccc(F)cc3)c2c(=O)n1C	16µM*	·	·	·	·
Cc1ccc(NCC(=O)c2ccc([N+](=O)[O-])cc2)cc1	7.9µM*	·	·	·	·
COc1ccc(S(=O)(=O)NCC2CCCN(C(=O)c3cccs3)C2)cc1 (stereo unspecified)	1.1µM*	0%[46 µM]	·	·	·
O=C(Cn1cnc2c(nnn2Cc2ccccc2F)c1=O)N1CCN(c2ccccc2)CC1	?	0%	-83*	8%	-16%
CCc1ccc(NC(=O)CN2CCN(Cc3ccccc3)S2(=O)=O)cc1	·	-16%[46 µM]	·	·	·
CNS(=O)(=O)c1cccc(C(=O)Nc2cccc(Cl)c2)c1	-2%	?	-94*	-3%	-3%
O=C(CSc1ncnc2ccccc12)Nc1ccc2c(c1)OCO2	11µM*	?	40	1%	-7%
O=C1C=C(NCc2ccc(Cl)cc2)CCC1	8%	-11%	-11	0%	-9%
CC(C)(CSc1ccccn1)NS(=O)(=O)c1ccccc1	?	-3%	81	-4%	0%
COc1ccc(CCNc2oc(COc3ccccc3)nc2C#N)cc1	?	?	19	-12%	-31%
COC(=O)c1cccc(NC(=O)CSc2nnc(COc3ccccc3)n2C)c1	-4%	10%	-126*	-5%	-21%
CCc1ccccc1NC(=O)N[C@H](C(=O)O)C(C)CC (stereo partly specified)	-5%	3%	-12	8%	-4%
CCn1c(CSc2nc3ccccc3s2)n[nH]c1=S	?	-4%	35	-2%	?
COc1ccc(-n2nc3cc(C)c(N)c(Br)c3n2)cc1	?	?	?	25µM*	?
SMILES	ALDH1A1 inh	LMNA splice mod	PNC inhibitor	ALOX12 inhib	HPGD inh
COc1cccc(/C=C(\CC(=O)O)c2nc3ccccc3s2)c1	-3%	?	·	·	·
COc1cc(OC)cc(C(=O)NC(=S)NCCc2ccccc2)c1	1.1µM*	3%	33	4µM*	-11%
Cc1ccc(S(=O)(=O)NNc2ccccc2)cc1	5.6µM*	12%[0.0737 µM]	-16	16µM*	5µM*
COc1ccc(N2C(=O)CS(=O)(=O)C23C(=O)N(Cc2ccccc2F)c2ccccc23)cc1Cl (stereo unspecified)	·	3%[46 µM]	·	·	·
O=C(c1cnccn1)N1CCC2(CC1)CN(c1ccncc1)C2	-2%	·	·	6%	-10%
CCN(c1ccccc1)S(=O)(=O)c1ccc(NC(=S)NC(=O)c2cccs2)cc1	6.3µM*	17%	4	25µM*	-21%

Screens: PubChem, National Center for Advancing Translational Sciences (NCATS)
